Test results as given in PubChem BioAssay (NCI).
Compounds without any hit were thinned out: in the full panel of roughly 83,000, 20% have a hit.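 A percent growth of 40 corresponds to 60% growth inhibition; 0 means no net growth; -100 means all cells died. Active threshold: below 10.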 Active and inactive are the calls of the source.

Columns and labels:
Test in all cases: NCI-60 one-dose screen, 48 h (100 = growth as untreated, 0 = no growth, -100 = all killed)
Conditions in all cases: 10 µM unless noted
MOLT-4 leukemia = system: MOLT-4 leukemia
RPMI-8226 leukemia = system: RPMI-8226 leukemia
OVCAR-8 ovarian = system: OVCAR-8 ovarian
OVCAR-5 ovarian = system: OVCAR-5 ovarian
OVCAR-4 ovarian = system: OVCAR-4 ovarian
SK-OV-3 ovarian = system: SK-OV-3 ovarian
IGROV1 ovarian = system: IGROV1 ovarian
OVCAR-3 ovarian = system: OVCAR-3 ovarian
HS 578T breast = system: HS 578T breast
SR leukemia = system: SR leukemia

Measured: growth

[Au+].[N-]=C=O.c1ccc(CN2[CH-]N(Cc3ccccc3)C(c3ccccc3)=C2c2ccccc2)cc1
inactive: MOLT-4 leukemia 76.1% | RPMI-8226 leukemia 63.9% | OVCAR-8 ovarian 98.9% | OVCAR-5 ovarian 145% | OVCAR-4 ovarian 79.7% | SK-OV-3 ovarian 96.8% | IGROV1 ovarian 81.1% | OVCAR-3 ovarian 82.6% | HS 578T breast 84.4%

CCCCN(CCCC)P(=O)(Oc1ccccc1)Oc1ccccc1
inactive: MOLT-4 leukemia 39.4% | RPMI-8226 leukemia 54.4% | OVCAR-8 ovarian 84.1% | OVCAR-5 ovarian 94.1% | OVCAR-4 ovarian 51.5% | SK-OV-3 ovarian 66.7% | IGROV1 ovarian 57.3% | OVCAR-3 ovarian 87.2% | HS 578T breast 85.3%

O=C(O)c1ccc([S-])cc1.[Au+].c1ccc(CN2[CH-]N(Cc3ccccc3)C(c3ccccc3)=C2c2ccccc2)cc1
active: MOLT-4 leukemia -1.59% | RPMI-8226 leukemia -11% | OVCAR-8 ovarian 1.87% | OVCAR-5 ovarian -14.2% | SK-OV-3 ovarian -5% | IGROV1 ovarian -58.6% | OVCAR-3 ovarian -95.2%
inactive: OVCAR-4 ovarian 38.1% | HS 578T breast 23.2%

CC1(C)N=C(N)N=C(N)N1c1ccc(OCCCNC(=O)Nc2ccc(S(=O)(=O)F)cc2)c(Cl)c1
inactive: MOLT-4 leukemia 33.4% | RPMI-8226 leukemia 24.6% | OVCAR-8 ovarian 31.5% | OVCAR-5 ovarian 48% | OVCAR-4 ovarian 54.3% | SK-OV-3 ovarian 58.5% | IGROV1 ovarian 17.9% | OVCAR-3 ovarian 27.4% | HS 578T breast 83.6%

CN1CCC(O)(c2ccc(F)cc2)C(C(=O)c2ccc(F)cc2)C1 (stereo unspecified)
inactive: MOLT-4 leukemia 94.2% | OVCAR-8 ovarian 102% | OVCAR-5 ovarian 93.2% | OVCAR-4 ovarian 102% | SK-OV-3 ovarian 102% | IGROV1 ovarian 96.3% | OVCAR-3 ovarian 111% | HS 578T breast 101%
active: RPMI-8226 leukemia -9.61%

CCN(CC)c1ccc2c(c1)OC(N)=C(C#N)C2c1cc(OC)c2c(c1)OCO2 (stereo unspecified)
active: SK-OV-3 ovarian 9.72% | OVCAR-3 ovarian -30.7% | HS 578T breast 9.12%
inactive: MOLT-4 leukemia 23.7% | RPMI-8226 leukemia 26.6% | OVCAR-8 ovarian 17.6% | OVCAR-5 ovarian 51.6% | OVCAR-4 ovarian 43.5% | IGROV1 ovarian 24%

CCCCOc1ccc(C(N)Cc2ccccc2)cc1 (stereo unspecified)
inactive: MOLT-4 leukemia 85.5% | RPMI-8226 leukemia 80.5% | OVCAR-8 ovarian 97.6% | OVCAR-5 ovarian 95.9% | OVCAR-4 ovarian 107% | SK-OV-3 ovarian 114% | IGROV1 ovarian 88.2% | OVCAR-3 ovarian 102% | HS 578T breast 91%

CN1C(=O)N[C@H]2[C@@H]3NC(=O)c4ccc(Br)n4[C@@H]3C[C@]21O
active: MOLT-4 leukemia -9.97% | RPMI-8226 leukemia -23.2% | OVCAR-8 ovarian -12.4% | OVCAR-5 ovarian -2.49% | OVCAR-4 ovarian -13.9% | SK-OV-3 ovarian -2.3% | IGROV1 ovarian -13.9% | OVCAR-3 ovarian -28.7% | HS 578T breast -28.5%

O=C(c1cccc(O)c1O)c1cn(Cc2ccc(F)cc2)c2cccc(O)c12
inactive: OVCAR-8 ovarian 30.5% | OVCAR-5 ovarian 33.8% | OVCAR-4 ovarian 39% | SK-OV-3 ovarian 40.7% | OVCAR-3 ovarian 22.3% | HS 578T breast 45.5%
active: MOLT-4 leukemia 4.3% | RPMI-8226 leukemia 9.16% | IGROV1 ovarian -42.8%

O=C(CCl)c1ccc([N+](=O)[O-])o1
inactive: SK-OV-3 ovarian 102% | HS 578T breast 40.9%
active: MOLT-4 leukemia -52.8% | RPMI-8226 leukemia -47.7% | OVCAR-8 ovarian 8.79% | OVCAR-5 ovarian -72.8% | OVCAR-4 ovarian 2.25% | IGROV1 ovarian 1.46% | OVCAR-3 ovarian -100%

NC(N)=N/N=C\c1c[nH]c2ccc(Br)cc12
inactive: MOLT-4 leukemia 79.2% | RPMI-8226 leukemia 80.8% | OVCAR-8 ovarian 83.1% | OVCAR-5 ovarian 91.8% | OVCAR-4 ovarian 97.2% | SK-OV-3 ovarian 97.4% | IGROV1 ovarian 101% | OVCAR-3 ovarian 81.4% | HS 578T breast 80.6%

CC1[C@H](C)OC(=O)CC(O)CC(O)CC(O)CCC(O)C(O)C[C@]2(O)CC(O)C(C(=O)O)C(CC(OC3O[C@H](C)[C@@H](O)[C@H](N)[C@@H]3O)/C=C/C=C/C=C/C=C/CC/C=C/C=C/[C@H](C)[C@H]1O)O2 (stereo partly specified)
inactive: MOLT-4 leukemia 122% | RPMI-8226 leukemia 106% | OVCAR-8 ovarian 92% | OVCAR-5 ovarian 95.4% | OVCAR-4 ovarian 102% | SK-OV-3 ovarian 110% | IGROV1 ovarian 101% | OVCAR-3 ovarian 109% | HS 578T breast 97%

COc1cccc2c1c(C(=O)c1ccco1)cn2Cc1ccc(F)cc1
active: IGROV1 ovarian 8.63%
inactive: MOLT-4 leukemia 307% | RPMI-8226 leukemia 182% | OVCAR-8 ovarian 108% | OVCAR-5 ovarian 122% | OVCAR-4 ovarian 114% | SK-OV-3 ovarian 122% | OVCAR-3 ovarian 108% | HS 578T breast 122%

CCN(CC)CCOC(=O)C(OC(C)C)(c1ccccc1)c1ccccc1
inactive: MOLT-4 leukemia 93.1% | RPMI-8226 leukemia 102% | OVCAR-8 ovarian 106% | OVCAR-5 ovarian 92.9% | OVCAR-4 ovarian 103% | SK-OV-3 ovarian 94.4% | IGROV1 ovarian 87.2% | OVCAR-3 ovarian 97.3% | HS 578T breast 93.4%

COc1cc2c(c(OC)c1OC)-c1ccc([O-])c(=O)cc1[C@@H](NC(C)=O)CC2.COc1cc2c(c(OC)c1OC)-c1ccc([O-])c(=O)cc1[C@@H](NC(C)=O)CC2.[Cu+2]
inactive: MOLT-4 leukemia 10.5% | RPMI-8226 leukemia 15.3% | OVCAR-8 ovarian 23.2% | OVCAR-5 ovarian 54.3% | OVCAR-4 ovarian 48.6% | SK-OV-3 ovarian 17.2%
active: IGROV1 ovarian -0.159% | OVCAR-3 ovarian -26.7%

C=CCCCCCCCCC(=O)[O-].C=CCCCCCCCCC(=O)[O-].[Zn+2]
inactive: MOLT-4 leukemia 103% | RPMI-8226 leukemia 95.2% | OVCAR-8 ovarian 96.6% | OVCAR-5 ovarian 106% | OVCAR-4 ovarian 115% | SK-OV-3 ovarian 112% | IGROV1 ovarian 105% | OVCAR-3 ovarian 118% | HS 578T breast 105%

COc1cccc2c1c(C(=O)C(=O)Nc1ccn[nH]1)cn2Cc1ccc(F)cc1
inactive: MOLT-4 leukemia 97.5% | RPMI-8226 leukemia 96.8% | OVCAR-8 ovarian 101% | OVCAR-5 ovarian 91.2% | OVCAR-4 ovarian 110% | SK-OV-3 ovarian 95.9% | IGROV1 ovarian 84.7% | OVCAR-3 ovarian 106% | HS 578T breast 100%

COC(=O)[C@]12CCC(C)(C)C[C@H]1[C@H]1C(=O)C[C@@H]3[C@@]4(C)C[C@@]5(CC(C)(C)[C@@H]4CC[C@@]3(C)[C@]1(C)CC2)OO[C@@](C)(C(F)(F)F)O5
inactive: MOLT-4 leukemia 93.6% | RPMI-8226 leukemia 90.3% | OVCAR-8 ovarian 97.6% | OVCAR-5 ovarian 94.1% | OVCAR-4 ovarian 81.1% | SK-OV-3 ovarian 103% | IGROV1 ovarian 97.8% | OVCAR-3 ovarian 106% | HS 578T breast 99.7%

COc1ccc(/C=C\c2cc(OC)c(OC)c(OC)c2)cc1NC(=O)/C=C/c1cc(OC)c(OC)c(OC)c1
inactive: MOLT-4 leukemia 47.7% | RPMI-8226 leukemia 63.8% | OVCAR-8 ovarian 68.8% | OVCAR-5 ovarian 77.6% | OVCAR-4 ovarian 66.1% | IGROV1 ovarian 62.4% | OVCAR-3 ovarian 47.7% | HS 578T breast 51.8%
active: SK-OV-3 ovarian 3.82%

CC[CH2][Sn]([Cl])([Cl])[CH2]CC
inactive: MOLT-4 leukemia 58.6% | RPMI-8226 leukemia 19% | OVCAR-8 ovarian 89.7% | OVCAR-5 ovarian 94.9% | OVCAR-4 ovarian 95.2% | SK-OV-3 ovarian 107% | IGROV1 ovarian 84.6% | OVCAR-3 ovarian 105% | HS 578T breast 96.8%

CC1=C(CNO)C2=C(C)C3(CC3)[C@@](C)(O)C(=O)C2=C1
active: OVCAR-5 ovarian 1.01% | OVCAR-4 ovarian -8.4% | SK-OV-3 ovarian 4% | IGROV1 ovarian -8.2% | OVCAR-3 ovarian -16.5%
inactive: MOLT-4 leukemia 51% | RPMI-8226 leukemia 99.4% | OVCAR-8 ovarian 34.5% | HS 578T breast 40.2%

CC(=O)OCc1cc[c]([Hg][Cl])o1
active: SR leukemia -20.3% | OVCAR-3 ovarian 0.253%
inactive: RPMI-8226 leukemia 26.4% | OVCAR-8 ovarian 36.8% | OVCAR-5 ovarian 43.9% | OVCAR-4 ovarian 62.9% | SK-OV-3 ovarian 71% | IGROV1 ovarian 11.3% | HS 578T breast 57.5%

O=C(CC1(O)C(=O)Nc2ccccc21)c1ccc(C(=O)NCC2CCC3(CC2)OOC2(CCCCC2)OO3)cc1 (stereo unspecified)
inactive: SR leukemia 10.8% | RPMI-8226 leukemia 48.1% | OVCAR-8 ovarian 45.3% | OVCAR-5 ovarian 106% | OVCAR-4 ovarian 71.9% | SK-OV-3 ovarian 81.2% | IGROV1 ovarian 41% | OVCAR-3 ovarian 74.1% | HS 578T breast 91.9%

O=P1(NCCCl)OCCCN1CCCl (stereo unspecified)
inactive: SR leukemia 91.2% | RPMI-8226 leukemia 105% | OVCAR-8 ovarian 114% | OVCAR-5 ovarian 106% | OVCAR-4 ovarian 112% | SK-OV-3 ovarian 100% | IGROV1 ovarian 111% | OVCAR-3 ovarian 107% | HS 578T breast 92.7%

C=CCn1cc(C=C2C(=O)N(C)C(=O)N(C)C2=O)c2ccccc21
inactive: MOLT-4 leukemia 97.6% | OVCAR-8 ovarian 83.1% | OVCAR-5 ovarian 14.9% | OVCAR-4 ovarian 97.6% | SK-OV-3 ovarian 87.4% | IGROV1 ovarian 95.6% | OVCAR-3 ovarian 96.1% | HS 578T breast 76%

NC(=Nc1ccccc1)N[N+](=O)[O-]
inactive: MOLT-4 leukemia 89.2% | RPMI-8226 leukemia 104% | OVCAR-8 ovarian 119% | OVCAR-5 ovarian 91.4% | OVCAR-4 ovarian 96.5% | SK-OV-3 ovarian 98.4% | IGROV1 ovarian 121% | OVCAR-3 ovarian 110% | HS 578T breast 97.5%

[Cl][Hg][c]1cc[c]([Hg][Cl])o1
inactive: OVCAR-8 ovarian 65.1% | OVCAR-5 ovarian 122% | OVCAR-4 ovarian 79.6% | SK-OV-3 ovarian 94.9% | IGROV1 ovarian 15.9% | HS 578T breast 55.4%
active: SR leukemia 6.25% | RPMI-8226 leukemia 1.23% | OVCAR-3 ovarian -1.69%

Clc1ccc2nnnn2n1
active: RPMI-8226 leukemia 5.38% | OVCAR-3 ovarian -3.95%
inactive: MOLT-4 leukemia 17.3% | OVCAR-8 ovarian 74.1% | OVCAR-5 ovarian 67.1% | SK-OV-3 ovarian 92% | HS 578T breast 89.6%

CC1=C(CN)C2=C(C)C3(CC3)[C@@](C)(O)C(=O)C2=C1
inactive: MOLT-4 leukemia 96.7% | RPMI-8226 leukemia 114% | OVCAR-8 ovarian 84.2% | OVCAR-5 ovarian 97.9% | OVCAR-4 ovarian 93.2% | SK-OV-3 ovarian 102% | IGROV1 ovarian 94.8% | OVCAR-3 ovarian 101% | HS 578T breast 86%

C[C@]12CC[C@H]3[C@@H](CC[C@]4(O)C[C@@H](O[C@@H]5O[C@H](CO)[C@@H](O[C@@H]6OC[C@@H](O)[C@H](O)[C@H]6O)[C@H](O)[C@H]5O)CC[C@]34C=O)[C@@]1(O)CC[C@@H]2C1=CC(=O)OC1
inactive: RPMI-8226 leukemia 10% | OVCAR-5 ovarian 31.1% | IGROV1 ovarian 18.6%
active: SR leukemia -31.7% | OVCAR-8 ovarian 2.06% | OVCAR-4 ovarian 2.78% | SK-OV-3 ovarian -3.1% | OVCAR-3 ovarian -34.5% | HS 578T breast 8.83%
